Active and inactive are the calls of the source. The calls were made as follows: active = hit-call score of the fitted dose curve at least 0.9, where 1 is the maximum; inactive = score below 0.9.
Assays:
[1] = read-out: Interferon-gamma inducible Protein 10 (IP10), CXCL10 (gene 3627); test: BSK_hDFCGF_IP10: BioMAP Diversity Plus: hDFCGF Assay for Interferon-gamma inducible Protein 10 (IP10) Biomarker Activity (AID 2283053); settings: primary human foreskin fibroblasts; actives raise or lower the signal
Summary of the method: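 Human foreskin fibroblast primary cells (hDFCGF system) were dosed with chemical and assayed at 24 h; IP-10 measured by ELISA. Activity fitted bidirectionally relative to DMSO negative control as baseline.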

[2] = read-out: Urokinase-type plasminogen activator receptor (uPAR), PLAUR (gene 5329); test: BSK_CASM3C_uPAR: BioMAP Diversity Plus: CASM3C Assay for Urokinase-type plasminogen activator receptor (uPAR) Biomarker Activity (AID 2283054); settings: primary human coronary artery smooth muscle cells; actives raise or lower the signal;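 also: cell-surface uPAR protein level quantified by ELISA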
[3] = read-out: Vascular cell adhesion molecule 1 (VCAM1), VCAM1 (gene 7412); test: BSK_CASM3C_VCAM1: BioMAP Diversity Plus: CASM3C Assay for Vascular cell adhesion molecule 1 (VCAM1) Biomarker Activity (AID 2283055); settings: primary human coronary artery smooth muscle cells; actives raise or lower the signal;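 also: VCAM-1 protein level quantified by ELISA on the cells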
[4] = read-out: Collagen III, COL3A1 (gene 1281); test: BSK_hDFCGF_CollagenIII: BioMAP Diversity Plus: hDFCGF Assay for Collagen III Biomarker Activity (AID 2283056); settings: primary human foreskin fibroblasts; actives raise or lower the signal
Summary of the method: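 Response relative to DMSO, fitted in both directions, reflects ELISA-measured collagen III in human primary skin fibroblasts 24 h after compound addition.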

[5] = read-out: Epidermal growth factor receptor (EGFR), EGFR (gene 1956); test: BSK_hDFCGF_EGFR: BioMAP Diversity Plus: hDFCGF Assay for Epidermal growth factor receptor (EGFR) Biomarker Activity (AID 2283057); settings: primary human foreskin fibroblasts; actives raise or lower the signal
Summary of the method: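 Primary human foreskin fibroblasts were exposed to compound for 24 h, after which cell-surface EGFR was quantified by ELISA. Activity was fitted bidirectionally against the DMSO negative control as baseline.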

[6] = read-out: Interleukin-8 (IL8), CXCL8 (gene 3576); test: BSK_hDFCGF_IL8: BioMAP Diversity Plus: hDFCGF Assay for Interleukin-8 (IL8) Biomarker Activity (AID 2283058); settings: primary human foreskin fibroblasts; actives raise or lower the signal
Summary of the method: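 Fibroblast monolayers (human foreskin, hDFCGF) received test chemical for 24 h before ELISA detection of IL-8; either increases or decreases relative to DMSO count as activity.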

[7] = BSK_hDFCGF_Proliferation: Cell Proliferation Assessment in the BioMAP Diversity Plus: hDFCGF Assay (AID 2283059); settings: primary human foreskin fibroblasts;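 also: curves fitted for both rise and fall of signal versus DMSO baseline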
Summary of the method: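 Primary human foreskin fibroblasts, sub-confluent; […]; 10% TCA fix, 0.1% SRB stain, A560 total protein. Gain/loss fitted bidirectionally vs DMSO control.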

[8] = read-out: Macrophage colony-stimulating factor (MCSF), CSF1 (gene 1435); test: BSK_hDFCGF_MCSF: BioMAP Diversity Plus: hDFCGF Assay for Macrophage colony-stimulating factor (MCSF) Biomarker Activity (AID 2283060); settings: primary human foreskin fibroblasts; actives raise or lower the signal
Summary of the method: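 fibroblasts (human foreskin, primary), 24 h post-dose; M-CSF by ELISA; bidirectional fit, DMSO = baseline.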

[9] = BSK_hDFCGF_SRB: Viability Assessment in the BioMAP Diversity Plus: hDFCGF Assay (AID 2283061); settings: primary human foreskin fibroblasts;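 also: cells exposed to compound for 24 h before the read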
Summary of the method: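 SRB-based viability read on primary human skin fibroblasts at 24 h: TCA fixation, 0.1% dye, 560 nm. Gain or loss of signal is fitted against the DMSO negative control.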

[10] = read-out: TIMP metallopeptidase inhibitor 1 (TIMP1), TIMP1 (gene 7076); test: BSK_hDFCGF_TIMP1: BioMAP Diversity Plus: hDFCGF Assay for TIMP metallopeptidase inhibitor 1 (TIMP1) Biomarker Activity (AID 2283062); settings: primary human foreskin fibroblasts; actives raise or lower the signal
Summary of the method: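 Bidirectional curve fitting against DMSO baseline yielded this endpoint, based on ELISA detection of TIMP-1 in primary human foreskin fibroblasts exposed to compound for 24 h.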

[11] = read-out: Monokine induced gamma interferon (MIG), CXCL9 (gene 4283); test: BSK_hDFCGF_MIG: BioMAP Diversity Plus: hDFCGF Assay for Monokine induced gamma interferon (MIG) Biomarker Activity (AID 2283063); settings: primary human foreskin fibroblasts; actives raise or lower the signal
Summary of the method: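 Endpoint derived by bidirectional fitting relative to DMSO; MIG quantified via ELISA in primary human foreskin fibroblasts harvested 24 h after dosing.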

[12] = read-out: Matrix Metallopeptidase 1 (MMP1), MMP1 (gene 4312); test: BSK_hDFCGF_MMP1: BioMAP Diversity Plus: hDFCGF Assay for Matrix Metallopeptidase 1 (MMP1) Biomarker Activity (AID 2283064); settings: primary human foreskin fibroblasts; actives raise or lower the signal
Summary of the method: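 hDFCGF primary fibroblasts (human foreskin); chemical added; 24 h; MMP1 by ELISA; bidirectional fit vs DMSO.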

[13] = read-out: Vascular cell adhesion molecule 1 (VCAM1), VCAM1 (gene 7412); test: BSK_hDFCGF_VCAM1: BioMAP Diversity Plus: hDFCGF Assay for Vascular cell adhesion molecule 1 (VCAM1) Biomarker Activity (AID 2283065); settings: primary human foreskin fibroblasts; actives raise or lower the signal;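 as to AC50: VCAM-1 protein level quantified by ELISA after 24 h chemical exposure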
Summary of the method: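 Measured after 24 h chemical treatment of primary human skin fibroblasts, VCAM-1 was detected by ELISA and concentration-response analysed in both directions versus DMSO vehicle.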

[14] = read-out: Plasminogen activator inhibitor-1 (PAI1), SERPINE1 (gene 5054); test: BSK_hDFCGF_PAI1: BioMAP Diversity Plus: hDFCGF Assay for Plasminogen activator inhibitor-1 (PAI1) Biomarker Activity (AID 2283066); settings: primary human foreskin fibroblasts; actives raise or lower the signal
Summary of the method: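 Human foreskin fibroblasts in the hDFCGF system were dosed with compound for 24 h; PAI-1 was quantified by ELISA. Bidirectional curve fitting used DMSO as negative control and baseline.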

[15] = read-out: Interferon-gamma inducible Protein 10 (IP10), CXCL10 (gene 3627); test: BSK_KF3CT_IP10: BioMAP Diversity Plus: KF3CT Assay for Interferon-gamma inducible Protein 10 (IP10) Biomarker Activity (AID 2283068); settings: primary human keratinocytes with fibroblasts; actives raise or lower the signal
Summary of the method: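 In a primary skin co-culture of keratinocytes and fibroblasts, IP-10 is quantified by ELISA at 24 h after dosing. SRB staining of parallel wells monitors overt toxicity. Curves are fitted both directions against DMSO.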

[16] = BSK_KF3CT_SRB: Viability Assessment in the BioMAP Diversity Plus: KF3CT Assay (AID 2283069); settings: primary human keratinocytes with fibroblasts;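 also: total protein by sulforhodamine B staining as a cytotoxicity measure; fitted for both signal gain and loss against DMSO baseline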
Summary of the method: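 Keratinocytes co-cultured with foreskin fibroblasts (human primary); chemical added, 24 h; fix 10% TCA, stain 0.1% SRB, A560. Bidirectional fit vs DMSO.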

[17] = read-out: Interleukin-1 alpha (IL1a), IL1A (gene 3552); test: BSK_KF3CT_IL1a: BioMAP Diversity Plus: KF3CT Assay for Interleukin-1 alpha (IL1a) Biomarker Activity (AID 2283070); settings: primary human keratinocytes with fibroblasts; actives raise or lower the signal
Summary of the method: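 Chemicals were dosed onto co-cultured human keratinocytes and foreskin fibroblasts, IL-1a was quantified by ELISA at 24 h, and activity was fitted in both directions relative to DMSO controls.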

[18] = read-out: TIMP metallopeptidase inhibitor 2 (TIMP2), TIMP2 (gene 7077); test: BSK_KF3CT_TIMP2: BioMAP Diversity Plus: KF3CT Assay for TIMP metallopeptidase inhibitor 2 (TIMP2) Biomarker Activity (AID 2283071); settings: primary human keratinocytes with fibroblasts; actives raise or lower the signal
Summary of the method: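 Human primary keratinocyte/foreskin fibroblast co-culture dosed with chemical and sampled at 24 h. TIMP-2 levels quantified by ELISA; bidirectional fitting against DMSO negative control as baseline.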

[19] = read-out: Intercellular Adhesion Molecule 1 (ICAM1), ICAM1 (gene 3383); test: BSK_KF3CT_ICAM1: BioMAP Diversity Plus: KF3CT Assay for Intercellular Adhesion Molecule 1 (ICAM1) Biomarker Activity (AID 2283067); settings: primary human keratinocytes with fibroblasts; actives raise or lower the signal
Summary of the method: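 Bidirectional curve fitting against a DMSO baseline was applied to ICAM-1 ELISA signal from primary human skin co-cultures harvested 24 h after treatment, with SRB staining of parallel wells for overt cytotoxicity.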

[20] = read-out: Transforming growth factor beta 1 (TGFb1), TGFB1 (gene 7040); test: BSK_KF3CT_TGFb1: BioMAP Diversity Plus: KF3CT Assay for Transforming growth factor beta 1 (TGFb1) Biomarker Activity (AID 2283072); settings: primary human keratinocytes with fibroblasts; actives raise or lower the signal
Summary of the method: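 Human keratinocyte plus foreskin fibroblast primary co-culture, dosed with chemical for 24 h. TGF-b1 quantified by ELISA. Activity fitted bidirectionally against DMSO negative control as baseline.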

Measured: AC50

O=C(c1ccccc1)C1CCCCC1
not listed: [19] | [20]
inactive: all other assays above

N[C@@H](Cc1cc(I)c(Oc2ccc(O)c(I)c2)c(I)c1)C(=O)O
active: [7] 8.65 µM | [13] 6.76 µM
inactive: all other assays above

COC(=O)c1c(Cl)nn(C)c1S(=O)(=O)NC(=O)Nc1nc(OC)cc(OC)n1
active: [15] 20 µM
not listed: [20]
inactive: all other assays above

CCCCOC(=O)[C@@H](C)Oc1ccc(Oc2ccc(C(F)(F)F)cn2)cc1
inactive: all assays above

COC(=O)c1ccc(I)cc1S(=O)(=O)NC(=O)Nc1nc(C)nc(OC)n1
not listed: [19] | [20]
inactive: all other assays above

O=C(O)c1ccccc1
not listed: [20]
inactive: all other assays above

O=C(c1ccc(O)cc1O)c1ccc(O)cc1O
not listed: [20]
inactive: all other assays above
